# Most compounds without a hit are left out; they make up all but 3.5% or so of the library.
# MITF inh = human MITF inhibition, primary screen; O75030; AlphaScreen MITF homodimerization, bead proximity signal; inhibition, % at 2.6 µM; 0.91% of 650,000 active; AID 1259374; in the data active = inhibition above about 50%
# GPR151 activ = human GPR151 activation. PathHunter beta-arrestin GPR151 cells, luminescence. activation, % at 11.2 µM. 1% of 650,000 active. AID 1508602. Q8TDV0; in the data active = activation above about 4.9%
# TEAD-YAP inh = TEAD-YAP interaction inhibition | HEK-TIYL cells, TEAD-Gal4/YAP UAS-luciferase luminescence | inhibition, % at 9.12 µM | 1.4% of 640,000 active; in the data active = inhibition above about 32%
# FBW7 activator = activators of human E3 ligase FBW7; normalized activity (activation), % at 26.1 µM; AlphaScreen FBW7–phospho-cyclin E peptide binding, activator screen; Q969H0; AID 1259310; 0.13% of 650,000 active; in the data active = normalized activity above about 1.9%;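 note: purified mutant Fbw7 with reduced substrate affinity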
# GPR151 conf act = human GPR151 activation, confirmation screen; shares compounds with GPR151 activ; AID 1508609; 6,700 tested, under 10 active; activation, % at 11.2 µM; GPR151 PathHunter beta-arrestin cells, luminescence, 90 min; % of EA-reagent control over plate median;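 active = mean percent activation across replicates above the confirmation screen cutoff of 4.91%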
# GPR119 ag = GPR119 activation, counter-screen for GPR151 activators | shares compounds with GPR151 activ | GPR119 PathHunter beta-arrestin cells, luminescence, 90 min; 0 = compound-well median, 100 = enzyme-acceptor control | activation, % at 11.2 µM | 0.3% of 6,700 active | AID 1508611;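 active = mean percent activation in the counterscreen above 29.09%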;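 note: counterscreen on off-target GPR119 to flag nonselective hits from the GPR151 activator screen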
# Target sequence (Q8TDV5 whole entry, looked up): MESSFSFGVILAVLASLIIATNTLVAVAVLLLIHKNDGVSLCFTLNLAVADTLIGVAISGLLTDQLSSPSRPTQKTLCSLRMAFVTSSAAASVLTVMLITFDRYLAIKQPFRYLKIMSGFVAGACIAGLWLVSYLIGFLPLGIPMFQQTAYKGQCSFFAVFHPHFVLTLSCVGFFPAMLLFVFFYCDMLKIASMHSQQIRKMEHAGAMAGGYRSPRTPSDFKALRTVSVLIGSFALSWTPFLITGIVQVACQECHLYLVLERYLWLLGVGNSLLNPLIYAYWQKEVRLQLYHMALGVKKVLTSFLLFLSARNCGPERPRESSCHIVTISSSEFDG
# Hits are given with their value; 0 = inactive; - = not tested or not shown.
SMILES,MITF inh,GPR151 activ,TEAD-YAP inh,FBW7 activator,GPR151 conf act,GPR119 ag
COc1ccc(N2CCN(C3CCCN(C(=O)CCN4CCCCO4)C3)CC2)cc1 (stereo unspecified),0,5.3,0,0,0,0
C#CCOC1(C)COC(C)(OCC#C)CO1 (stereo unspecified),0,0,0,0,-,-
O=S(=O)(c1ccc(Cl)cc1)N(CCCN1CCOCC1)Cc1cccs1,0,5.8,0,0,0,0
COc1cc(C(=O)Nc2nnc(Cc3ccc(Cl)cc3)s2)c([N+](=O)[O-])cc1OC,0,6.1,0,0,0,0
CCCc1ccc(-c2ccc(C(=O)Nc3ccc(C)cc3)cc2)nc1,0,7.1,0,0,0,0
COc1ccc(CN2CCN(Cc3ccccc3[N+](=O)[O-])CC2)c(OC)c1OC,0,0,0,0,-,-
COc1ccc(-c2ccc(C)c(NC(=O)c3c(OC)cccc3OC)c2)nn1,0,0,0,0,-,-
CC(=O)c1cccc(NC(=O)/C(=C/c2ccccc2)NC(=O)c2ccccc2)c1,0,0,0,0,-,-
COc1cccc2c1OCC(CN1CCC(C(=O)Nc3ccc(-n4cccn4)cc3)CC1)=C2,0,0,0,0,-,-
CCC(Nc1c([N+](=O)[O-])cc(C(F)(F)F)cc1[N+](=O)[O-])C(=O)O (stereo unspecified),0,6.0,0,0,0,0
Cc1c(C#N)c2nc3c(c(-c4ccccc4)c2n1-c1ccccc1)CCCC3,0,6.1,0,0,0,0
O=C1C=Cc2ccc(N3CCOCC3)c3cccc1c23,0,6.1,0,0,0,0
CC(=O)c1cccc(S(=O)(=O)NCC(F)(F)F)c1,0,5.5,0,0,0,0
Cc1c(Cl)cccc1NC(=O)C(=O)NCCO,0,5.2,0,0,0,0
CCOC(=O)CC(=O)c1cc2ccc(N(CC)CC)cc2oc1=O,0,5.4,0,0,0,0
O=C(NC1CCCC1)C(c1ccco1)N(Cc1cccs1)C(=O)c1ccco1 (stereo unspecified),0,0,0,0,-,-
Cc1nc2nc(C(=O)O)[nH]n2c(=O)c1Cc1ccccc1,0,0,0,0,-,-
O=C(Nc1nnc(-c2ccccc2)o1)c1ccc([N+](=O)[O-])o1,0,0,0,0,-,-
C(=N\Nc1ccccc1)/c1ccc2c(c1)OCCO2,0,5.3,0,0,0,0
O=C(C(O)c1ccc(Br)cc1)N1CCCC(Nc2ccc3[nH]ncc3c2)C1 (stereo unspecified),0,0,0,0,-,-
Cc1ccc(-n2c(-c3ccc4[nH]c(C)c(C)c4c3)n[nH]c2=S)cc1,0,5.5,0,0,0,0
O=C(CSc1nnc(-c2cccnc2)o1)c1ccccc1,0,5.9,0,0,0,0
CN(Cc1ccccc1)C(=O)CCC1CCN(C(=O)C(=O)c2ccccc2)CC1,0,5.2,0,0,0,0
Cc1ccc(Cn2c(CN3CCCC(C)C3)nc3c2c(=O)n(C)c(=O)n3C)cc1 (stereo unspecified),0,4.9,0,0,0,0
COc1ccc(CNC(=O)NCC2CC(=O)N(c3ccc(Cl)cc3)C2)cc1 (stereo unspecified),0,0,0,0,-,-
SMILES,MITF inh,GPR151 activ,TEAD-YAP inh,FBW7 activator,GPR151 conf act,GPR119 ag
COc1ccc(C2=N/C(=C/c3ccc(Cl)cc3)C(=O)O2)cc1OC,0,0,0,0,-,-
CN(C)CCN1C(=O)C(=O)/C(=C(\O)c2ccccc2)C1c1ccc(N(C)C)cc1 (stereo unspecified),0,0,0,0,-,-
O=c1cc2oc3cc(O)c(O)cc3c(-c3ccccc3)c-2cc1O,104,6.2,0,0,0,0
O=S(=O)(c1ccc(F)cc1)N(CCCN1CCOCC1)Cc1cccs1,0,0,0,0,-,-
CSC1=C(C#N)C(c2ccc3c(c2)OCO3)CC(=O)N1 (stereo unspecified),0,5.1,0,0,0,0
S=C1NC2(CCCCC2)N=C1c1ccccc1,0,8.1,0,0,0,0
N#Cc1cccc(NC(=O)CSc2nc3ccccc3s2)c1,0,0,0,0,-,-
CC(O)c1cccc(NC(=O)c2cnn3c2NC(c2ccccc2)CC3C(F)(F)F)c1 (stereo unspecified),0,0,0,0,-,-
CCN(CCO)c1cc(NC(C)C)c2c3c(onc13)-c1ccccc1C2=O,0,7.1,0,0,0,0
Cc1c(C(=O)N2CCC(Cc3ccccc3)CC2)sc2ncnc(N3CCN(c4ccccc4F)CC3)c12,0,0,0,0,-,-
COc1cccc2cc(C(=O)Nc3cc4c(cc3NC(C)=O)OCCO4)c(=O)oc12,0,0,0,0,-,-
CCCNC(=O)c1ccc2c(c1)NC(=O)c1ccccc1S2,0,0,0,0,-,-
c1ccc(OCCOCCN2CCNCC2)cc1,0,0,0,0,-,-
Cn1c(=O)c2c(nc(-n3ccnc3)n2Cc2ccc([N+](=O)[O-])cc2)n(C)c1=O,0,5.0,0,0,0,0
Cc1ccc(NC(=O)c2cc3c(n(-c4ccc(C)cc4)c2=O)CCCC3=O)cc1,0,0,0,0,-,-
CCOC(=O)CN1C(=O)C2(OCCCO2)c2cc(C)ccc21,0,5.7,0,0,0,0
CCOCCOC(=O)C1=C(C)Nc2ccc(C)cc2S1,0,13,0,0,0,0
Cc1ccc(N(C(C)C(=O)NC2CCCCC2)S(C)(=O)=O)cc1C (stereo unspecified),0,6.6,0,0,0,0
Cc1ccc(NC(=O)C2CCCN2c2nn3c(=O)cc(C)nc3s2)c(Cl)c1 (stereo unspecified),0,5.0,0,0,0,0
CCCCC/C=C/C=C1/C(=O)C[C@H](O)[C@@H]1C/C=C\CCCC(=O)O,0,5.6,-,-,0,0
COc1ccccc1CN1CCN(C(=O)c2cccc(F)c2)CC1,0,0,0,0,-,-
CCC1CN(CCNC(=O)CC2CCCC2)Cc2cc(OC)ccc2O1 (stereo unspecified),0,6.9,0,0,0,0
COc1cc(OC)c(NC(=O)N2CCN(c3cc(-n4ccnc4)ncn3)CC2)cc1Cl,0,0,0,0,-,-
O=C(NNC(=O)c1ccccc1F)c1ccc(Cl)nc1,0,4.9,0,0,0,0
Fc1ccc2c(c1)nc(NC1CCCCC1)c1nccn12,0,5.1,0,0,0,0
SMILES,MITF inh,GPR151 activ,TEAD-YAP inh,FBW7 activator,GPR151 conf act,GPR119 ag
COc1ccc(C2Oc3c(OC)cccc3C3CC(c4ccco4)=NN32)cc1OC (stereo unspecified),0,7.6,0,0,0,0
C=CCNC(=O)NC(=O)Cn1nnc(-c2ccc(Cl)cc2)n1,0,0,0,0,-,-
Cc1ccc(S(=O)(=O)N2CCC[C@H]2C(=O)N(C)Cc2cccs2)cc1,0,0,0,0,-,-
COCCNCCCOc1ccc(C(C)C)c(C)c1,0,0,0,0,-,-
CCN1CCN(S(=O)(=O)c2cc(C(=O)Nc3cccc(C)c3)ccc2F)CC1,0,6.1,0,0,0,0
CCC(C)c1ccccc1OCCCNCCN (stereo unspecified),0,0,0,0,-,-
COc1cc(NC(=S)N2CCN(c3ccccn3)CC2)cc(OC)c1,0,11,0,0,0,0
Cc1nnc2ccc(SCC(=O)N3CCN(Cc4ccc5c(c4)OCO5)CC3)nn12,0,5.7,0,0,0,0

# Screening results as filed in PubChem BioAssay.
